Compounds with a hit are over-represented: about 7.3% of the library has one in this group of screens.
FLuc inh: blocks purified firefly luciferase enzyme activity; P08659; purified P. pyralis luciferase, luminescence, biochemical; Potency, µM (doses to about 115 µM), most hits filed as inhibitors; 2.5% of 76,000 active; also: potency is read from the fitted curve at half-maximal effect; nearly all actives have a fitted effect of over 65% in size
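Purified P. pyralis luciferase (10nM final) in 50mM Tris acetate pH 7.5, 10mM Mg acetate, 0.01% Tween-20, 0.05% BSA with 10uM D-luciferin and 10uM ATP. Compounds titrated qHTS. Luminescence imaged on CCD.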
3T3 cytotox: cytotoxic compounds in NIH 3T3 cells. NIH 3T3 viability, CellTiter-Glo ATP luminescence, 48-72 h. Potency, µM (series often up to 96.7 µM), for the others: top-dose activity change, negative = cytotoxicity, hits mostly inhibitors. 4.3% of 94,000 active. AID 1345082; also: potency is read from the fitted curve at half-maximal effect; nearly all actives have a fitted effect of over 55% in size
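NIH 3T3 cells at 400 cells/well received 23 nL of compound by pintool and were incubated 48 or 72 h at 37 °C. Viability was read as ATP-coupled CellTiter-Glo luminescence.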
SNCA viab count: reduces viability of HEK-293 SNCA reporter cells | HEK-293-SNCA-luc viability, GF-AFC fluorescence, 24 h | 0.12% of 150,000 active | AID 1671193 | Potency, µM (top dose mostly 57.1 µM), for inactives: at the highest dose activity change, negative = cytotoxicity, hits mostly cytotoxic;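 also: potency is read from the fitted curve at half-maximal effect; 0% = DMSO-treated cells and -100% = medium-only wells without cells; nearly all actives have a fitted effect of over 30% in size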
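Cytotoxicity counterscreen: after 24 h compound treatment of genome-edited SNCA-luciferase HEK-293 cells, live-cell protease substrate GF-AFC read by fluorescence after 30 min; activity scaled between DMSO (0%) and medium-only (-100%), curves Hill-fitted.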
HEK293 tox: kills HEK 293 cells | HEK 293 viability, ATP luminescence (CellTiter-Glo), 48-72 h | Potency, µM (top dose mostly 115 µM), for inactives: at the highest dose activity change, negative = cytotoxicity, most hits filed as inhibitors | 6.6% of 94,000 active | AID 1345083; also: potency is read from the fitted curve at half-maximal effect; nearly all actives have a fitted effect of over 60% in size
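Cytotoxicity was scored by loss of ATP-coupled luminescence (CellTiter-Glo) in HEK 293 cells. Compound treatment ran 48 or 72 hr at 37 degree Celsius, 5% CO2, 95% humidity.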
SNCA expr inh: inhibitors of alpha-synuclein (SNCA) gene expression; HEK-293 SNCA-luciferase knock-in, luminescence, 24 h; AID 1671194; 0.17% of 140,000 active; Potency, µM (doses to about 57.2 µM), inactives show top-dose activity change, negative = inhibition, usual class: inhibitors;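 also: potency is read from the fitted curve at half-maximal effect; plate controls were DMSO cells for no effect and cell-free wells for full effect; nearly all actives have a fitted effect of over 45% in size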
IP6K1 inh: blocks human inositol hexakisphosphate kinase 1. IP6K1 kinase, ADP-Glo luminescence, 2 h; hits give low values. activity change, % (series mostly up to about 58 µM). 0.81% of 140,000 active; in the data active = activity change below about -25%
Target sequence (Q92551 whole entry, looked up): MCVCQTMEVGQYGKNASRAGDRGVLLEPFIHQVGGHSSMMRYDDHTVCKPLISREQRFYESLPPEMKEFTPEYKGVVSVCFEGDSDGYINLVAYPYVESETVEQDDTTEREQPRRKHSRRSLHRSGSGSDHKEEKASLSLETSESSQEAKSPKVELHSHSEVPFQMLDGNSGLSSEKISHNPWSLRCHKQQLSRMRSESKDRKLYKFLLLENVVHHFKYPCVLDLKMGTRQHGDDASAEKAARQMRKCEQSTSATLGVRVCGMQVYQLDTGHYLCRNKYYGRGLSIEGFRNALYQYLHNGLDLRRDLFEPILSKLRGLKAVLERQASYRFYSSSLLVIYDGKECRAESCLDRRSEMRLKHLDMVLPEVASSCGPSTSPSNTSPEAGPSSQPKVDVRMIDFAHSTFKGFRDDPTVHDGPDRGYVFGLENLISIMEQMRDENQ
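ADP-Glo luminescence measures ADP made by human IP6K1 during a 2 h RT reaction with ATP/IP6 (mix at 1.3 mM/130 uM); top library doses 57.5 and 19.1 uM final.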
IP6K1 conf: confirmation of human IP6K1 inhibitors. shares compounds with IP6K1 inh. recombinant IP6K1 kinase, ADP-Glo luminescence, 2 h. Potency, µM (highest dose often 49 µM), without a hit: at the top dose activity change, negative = inhibition, most hits filed as inhibitors. 13% of 1,200 active. AID 1645852; also: potency is read from the fitted curve at half-maximal effect; nearly all actives have a fitted effect of over 65% in size
An asterisk follows results filed as active; ! = not confirmed by another sample; [ ] = dose if it differs, or a comment. Unless noted, calls follow the shape of the dose curve; as a rule, active = well fitted curve in the direction sought with a large enough effect; inconclusive = small, poorly fitted or top-dose-only effect, or another doubt; inactive = no such curve, though single readings can be large; an effect the other way counts as inactive or inconclusive. Unless noted, % is scaled to controls: 0 for no effect and ±100 for the full control effect.

Results for COc1ccc(-c2nc(-c3c(C)noc3C)cc3c2cc(C)n3C)cn1 ?
FLuc inh: inactive; 3T3 cytotox: inconclusive; SNCA viab count: 1%[87.6 µM]; HEK293 tox: inconclusive; SNCA expr inh: 21%[87.6 µM]; IP6K1 inh: -21

How did Cc1ccccc1[C@@H]1CN(C(=O)CCC(=O)NC2CCCC2)C[C@H]1C(=O)O do in these assays?
FLuc inh: inactive; 3T3 cytotox: -11%; SNCA viab count: -5%; HEK293 tox: -11%; SNCA expr inh: -15%; IP6K1 inh: -35*; IP6K1 conf: 13%

What do the screens show for `O=C(Cc1ccccc1)Nc1sc2c(c1C(=O)Nc1cccc(Cl)c1)CCCCC2`?
SNCA viab count: -12%; SNCA expr inh: 11%; IP6K1 inh: -29*; IP6K1 conf: 3%

How did O=C(C1CCCN1C(=O)C1CC1)N1CCC(c2nc3ccncc3[nH]2)C1 (centres undefined) do in these assays?
3T3 cytotox: 4%[138 µM]; SNCA viab count: 11%[87.6 µM]; HEK293 tox: inactive; SNCA expr inh: 5%[87.6 µM]; IP6K1 inh: -27*; IP6K1 conf: -4%

What do the screens show for `O=C(NCC(F)(F)F)c1cc(C2CC2)nc2onc(C3CCCN3)c12` (centres undefined)?
3T3 cytotox: -10%; SNCA viab count: -5%; HEK293 tox: -8%; SNCA expr inh: 4%; IP6K1 inh: -7

Results for Cc1ccc(C(=O)N2CCCC2c2nncn2Cc2ccncc2)c(=O)[nH]1 (centres undefined) ?
FLuc inh: inactive; 3T3 cytotox: inactive; SNCA viab count: 0%; HEK293 tox: 12%; SNCA expr inh: -2%; IP6K1 inh: -10

How did COc1ccc(-c2noc([C@@H]3C[C@@H](O)CN3Cc3cccnc3)n2)cc1 do in these assays?
FLuc inh: inconclusive; 3T3 cytotox: inconclusive; SNCA viab count: -19%[87.6 µM]; HEK293 tox: inconclusive; SNCA expr inh: 51%[87.6 µM]; IP6K1 inh: -16

Results for Cc1ccc(OCC(=O)N2CCCC(c3nn(C)c(=O)n3C(C)C)C2)cc1 (centres undefined) ?
FLuc inh: inactive; 3T3 cytotox: -28%; SNCA viab count: 5%; HEK293 tox: inconclusive; SNCA expr inh: 4%; IP6K1 inh: 3

What do the screens show for `C=CC(=O)Nc1cc(Nc2ncc(Cl)c(-c3c[nH]c4ccccc34)n2)c(OC)cc1N(C)CCN(C)C`?
SNCA viab count: inconclusive; IP6K1 inh: -26*; IP6K1 conf: inconclusive

Results for Cc1ccc2c(c1)cc1c(=O)n(CC(=O)N3CCCCC3)nc(C)n12 ?
SNCA viab count: -8%; SNCA expr inh: -2%; IP6K1 inh: -27*; IP6K1 conf: -19%

How did Cc1ccc(C(=O)Nc2ccc(S(=O)(=O)O)c3cc(S(=O)(=O)O)cc(S(=O)(=O)O)c23)cc1NC(=O)c1cccc(NC(=O)Nc2cccc(C(=O)Nc3cc(C(=O)Nc4ccc(S(=O)(=O)O)c5cc(S(=O)(=O)O)cc(S(=O)(=O)O)c45)ccc3C)c2)c1 do in these assays?
SNCA viab count: inconclusive; SNCA expr inh: 15%; IP6K1 inh: -95*; IP6K1 conf: 3.3µM*

Results for O=C(NC1CCN(c2cc(-c3ccccc3)[nH]n2)CC1)c1cc(F)ccc1Cl ?
FLuc inh: inactive; 3T3 cytotox: inconclusive; SNCA viab count: -12%; HEK293 tox: inconclusive; SNCA expr inh: 4%; IP6K1 inh: 10

What do the screens show for `Clc1cccc(-c2nc3ccccn3c2Nc2ccc3c(c2)OCCO3)c1`?
SNCA viab count: -8%; SNCA expr inh: 40%; IP6K1 inh: -4

Results for O=C(CSc1nc2cc3ccccc3cc2[nH]1)Nc1cccc(C(F)(F)F)c1 ?
SNCA viab count: -13%; SNCA expr inh: 60%; IP6K1 inh: -30*; IP6K1 conf: -15%

Results for CCOc1ccc(C2Cn3nnc(-c4nc(-c5ccsc5)no4)c3CO2)cc1 (centres undefined) ?
FLuc inh: inconclusive; 3T3 cytotox: -28%; SNCA viab count: -1%; HEK293 tox: -18%; SNCA expr inh: 31%; IP6K1 inh: -27*; IP6K1 conf: -14%

What do the screens show for `CCCCN(C)C(=O)c1c(C)sc2ccn(CCC)c(=O)c12`?
FLuc inh: inactive; 3T3 cytotox: -2%; SNCA viab count: -3%; HEK293 tox: -19%; SNCA expr inh: 21%; IP6K1 inh: -7; IP6K1 conf: -24%

What do the screens show for `Cc1ccc(-c2cc3c(=O)n(CCNC(=O)c4ccc5c(c4)OCO5)ccn3n2)c(C)c1`?
FLuc inh: inconclusive; 3T3 cytotox: -1%; SNCA viab count: 2%; HEK293 tox: 3%; SNCA expr inh: 66%; IP6K1 inh: -2

How did Cc1ccc(C)c(NC(=O)CN2C(=O)C(c3ccccc3)=NC23CCCC3)c1 do in these assays?
FLuc inh: inactive; 3T3 cytotox: inconclusive; SNCA viab count: -9%[12.5 µM]; HEK293 tox: inconclusive; SNCA expr inh: -27%; IP6K1 inh: 2

Results for CNC(=O)c1cc(-c2ccc(C)cc2)cc2c1OCCN2Cc1cccnc1 ?
FLuc inh: inactive; 3T3 cytotox: inconclusive; SNCA viab count: -5%[87.6 µM]; HEK293 tox: inconclusive; SNCA expr inh: -14%[87.6 µM]; IP6K1 inh: -29*; IP6K1 conf: inconclusive

What do the screens show for `CCCNC(=O)C(C)(C)Oc1nn(Cc2ccccc2)c2ccc(COC)cc12`?
FLuc inh: inactive; 3T3 cytotox: inconclusive; SNCA viab count: -3%[87.6 µM]; HEK293 tox: inconclusive; SNCA expr inh: 10%[87.6 µM]; IP6K1 inh: -8

How did COC(=O)c1ccc(CN2C(=O)[C@@H]3C[C@@H](O)CN3C3(CN(Cc4ccc(F)cc4)C3)C2=O)cc1 do in these assays?
FLuc inh: inactive; 3T3 cytotox: -18%; SNCA viab count: 2%; HEK293 tox: -1%; SNCA expr inh: -12%; IP6K1 inh: -6

What do the screens show for `Cc1c(NC(=O)c2sc3c([N+](=O)[O-])cccc3c2Cl)cccc1-c1nc2ccccc2o1`?
SNCA viab count: 12%; SNCA expr inh: 9%; IP6K1 inh: -28*; IP6K1 conf: 7%

What do the screens show for `CCOC(=O)C(Cc1cccc(N2CC(Oc3ccccc3Cl)C2)c1F)OC` (centres undefined)?
3T3 cytotox: -29%; HEK293 tox: inconclusive; IP6K1 inh: 15

Results for CCc1ccccc1NC(=O)c1ccc2nc(C(C)C)oc2c1 ?
SNCA viab count: 3%; SNCA expr inh: -21%; IP6K1 inh: -36*; IP6K1 conf: -3%

What do the screens show for `Cc1ccccc1CC(=O)N1CCC(n2cc(-c3nc(-c4ccccc4)no3)nn2)CC1`?
FLuc inh: inactive; 3T3 cytotox: -4%; SNCA viab count: 3%; HEK293 tox: -22%; SNCA expr inh: 92%; IP6K1 inh: -1

Results for CC(=O)c1cccc(Nc2ncnc3c2cnn3C)c1 ?
SNCA viab count: -6%; SNCA expr inh: 55%; IP6K1 inh: -38*; IP6K1 conf: inconclusive

What do the screens show for `Cc1cccc(N2CCN(C(=O)c3ccc4c(c3)C(O)CCCCCN4C)CC2)c1` (centres undefined)?
FLuc inh: inactive; 3T3 cytotox: inconclusive; SNCA viab count: -7%; HEK293 tox: inconclusive; SNCA expr inh: -15%; IP6K1 inh: 6
